Compounds without any hit were thinned out: in the full panel of roughly 83,000, 20% have a hit.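 Step 1: grow cells in 96-well plates. Step 2: add test compound at a single concentration. Step 3: incubate 48 h. Step 4: record percent growth.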 Activity calls are given as the source filed them.

The experiment has as its system PC-3 prostate. Put plainly: NCI-60 one-dose screen, 48 h (100 = growth as untreated, 0 = no growth, -100 = all killed). The following applies: 10 µM unless noted. The protocol: Growth inhibition of the PC-3 human tumor cell line is measured as a screen for anti-cancer activity. Cells are grown in 96 well plates and exposed to the test compound for 48 hours. Compounds are tested at a single concentration, which is 10^-5 M for most compounds. The reported endpoint is percent growth (GI% or GIPRCNT), where numbers from 0 - 100% represent growth inhibition, and numbers from -100% - 0 represent cell death. For example, a value of 40 represents 60% growth inhibition. A value of 0 means no net growth occurred over the course of the experiment. A value of -40 indicates 40% of cells at the beginning of the experiment died by the end of the experiment. A value of -100 means all cells are dead at the end of the experiment.
NCI-60 Human Tumor Cell Lines Screen was performed using the standard one-dose NCI protocol, which is described in more detail at https://dtp.cancer.gov/discovery_development/nci-60/default.htm.
Compounds with GIPRCNT values below 10 were considered active. Activity score was based on GIPRCNT using the following formula: […]
Score is 0 for GIPRCNT values of 100 or above, 50 for GIPRCNT values of 0, and 100 for GIPRCNT values of -100.
As for `O=S(=O)(NCCCNc1nccc(-c2c(-c3ccc(F)c(O)c3)nc3sccn23)n1)c1ccc(F)cc1`, the growth was 8.22% (active).
To `COc1ccc(CNCCN2C(=O)c3ccc4c5c(ccc(c35)C2=O)C(=O)N(CCNCc2ccc(OC)cc2)C4=O)cc1` belongs -76% (active).
As for `CCCNC(=O)Oc1ccc(/C(=C(\C)c2ccccc2)c2ccc(OCCN3CCCCC3)cc2)cc1`, the figure is 57.1% (inactive); as for `O=C(Nc1nc(-c2ccccc2Cl)cs1)c1cc(-c2ccccc2)nc2ccc(Cl)cc12`, 73.2% (inactive).
Take `COc1ccc(-c2nn(Cc3ccccc3)c3c2-c2oncc2CC3)cc1OC`: the growth is 86.6% (inactive).
To `COc1ccc(-c2cnc(N)nc2-c2ccc(OC)cc2O)cc1` belongs 92% (inactive); to `CCCN=C(N)c1ccc(NC(=O)c2ccc(C(=O)Nc3ccc(C(N)=NCCC)cc3)cc2)cc1`, 90.8% (inactive); to `Cc1nc2sc(C(=O)Nc3ccccc3)c(N)c2cc1C(=O)c1ccc(C(F)(F)F)cc1`, 102% (inactive).
To `COc1ccc(C(=O)c2cc3c(N)c(C(=O)Nc4cccc5ccccc45)sc3nc2C)cc1` belongs 24.5% (inactive).
Regarding `CN(C)Cc1c(-c2ccccc2)[nH]c2ccccc12`, the growth was 94.9% (inactive).
To `CCN(CC)CCCC(Nc1c2ccc(Cl)cc2nc2ccc(OC)cc12)c1ccc(Cl)cc1` (stereo not given) belongs 33.6% (inactive); to `CC[C@@]12C=CCN3CC[C@]4(c5cc(NC(=O)COc6cc(OCC(=O)Nc7cc8c(cc7OC)N(C)[C@H]7[C@@](O)(C(=O)OC)[C@H](OC(C)=O)[C@]9(CC)C=CCN%10CC[C@]87[C@@H]%109)cc7oc(-c8ccccc8)cc(=O)c67)c(OC)cc5N(C)[C@@H]4[C@](O)(C(=O)OC)[C@H]1OC(C)=O)[C@H]32`, 23% (inactive).
To `COc1ccc(-c2nc(N/N=C/c3cccc(Br)c3)nc(N3CCOCC3)c2C#N)cc1` belongs 47.8% (inactive).
As for `COc1cc(CCNc2nc3cc(N)cc(N)c3nc2-c2ccccc2)cc(OC)c1`, the figure is 4.03% (active); as for `COc1cccc(C(Cc2ccccc2)Nc2ccccc2)c1OC` (stereo not given), 83.2% (inactive).
Take `COc1cc(C2CC(c3cccc(Nc4ccncc4)c3)=NN2c2ccc(Cl)cc2)cc(OC)c1OC` (stereo not given): the growth was -22% (active).
As for `CCOC(=O)N1CCN(CCCCl)CC1`, the figure is 102% (inactive); as for `CC(=O)c1c(-c2ccc(OC(F)(F)F)cc2)nc2ccccn12`, 95.1% (inactive); as for `CC(=O)c1cc2c(N)c(C(=O)Nc3cncc4ccccc34)sc2nc1C`, 93.8% (inactive).
Regarding `CN1C(=O)N(C)C2NC(N/N=C/c3ccccc3)=NC21` (stereo not given), the growth was 95.6% (inactive).
To `COc1cc(C2NC(c3cc(OC)c(OC)c(OC)c3)C(C#N)(C#N)C2(C#N)C#N)cc(OC)c1OC` (stereo not given) belongs 99.3% (inactive).
Consider `O=C(NNc1nc(Cl)nc(N2CCN(C(c3ccccc3)c3ccccc3)CC2)n1)c1ccccc1`, for which the growth is -46.9% (active).
To `CCNC(=S)NNC(=O)c1cc2ccc1CCc1ccc(cc1)CC2` belongs 91.1% (inactive); to `Clc1cc(Cl)cc(N2N=C(c3cccc(Nc4ccncc4)c3)CC2c2ccc(Br)cc2)c1` (stereo not given), 33.3% (inactive); to `CN1CCN(c2cnc(C(=O)Nc3cc(F)cc4cccnc34)cn2)CC1`, 21.4% (inactive).
To `O=C(OC(OC(=O)c1cc(Cl)cc(Cl)c1)c1cccc2ccccc12)c1ccccc1` (stereo not given) belongs 91.2% (inactive); to `Cn1c(=O)c2[nH]c(CCCc3nc4c([nH]3)c(=O)n(C)c(=O)n4C)nc2n(C)c1=O`, 94% (inactive).
As for `CCCCc1ccc(Nc2nnc(SCC(=O)NC(=O)NCC)s2)cc1`, the figure is 91% (inactive); as for `COc1ccccc1/C=N/NC1=NC2C(N1)N(C)C(=O)N2C` (stereo not given), 95.4% (inactive).
`COc1cc(NCC(O)CN(CC(C)C)C2CCCC2)c2ncccc2c1` (stereo not given): the growth is 68.8% (inactive).
In the case of `COc1ccc(C2CC(c3cccc(Nc4ccncc4)c3)=NN2c2ccc(Cl)cc2)cc1` (stereo not given), the growth is 30.9% (inactive).
To `C=C1C(=O)O[C@H]2[C@H]1CC/C(COC(=O)/C=C/c1c[nH]c3ccccc13)=C\CC[C@@]1(C)O[C@@H]21` belongs -73.4% (active); to `COc1ccc(/C(C)=N/NC(=O)CSc2nc3ccccc3c(=O)n2Cc2ccc(S(N)(=O)=O)cc2)c(OC)c1`, 97.1% (inactive).
As for `CC(=O)Nc1ccc(C(=O)Nc2cc(-c3ccccc3)ccc2N)cc1`, the figure is 64.7% (inactive); as for `COc1ccc(C2CC(n3nnnc3-c3ccccc3)=NN2)cc1` (stereo not given), 58.4% (inactive).
As for `CCCCCCC/C=C/[C@H]1O[C@]2(O)C(=O)C=C3C[C@@H](O[C@@H]4O[C@H](CO)[C@@H](O)C(O)[C@@H]4O)C[C@@H]3[C@H]2C=C1C` (stereo not given in full), the figure is -26.8% (active); as for `CCn1ccnc1C(=O)/C=C/c1ccc(CC(=O)Nc2ccc(F)cc2)cc1`, 33% (inactive).
On to `COc1ccc(Cn2nc3c(c2-c2cc(OC)c(OC)c(OC)c2)-c2oncc2CC3)cc1`, for which the growth is 80.6% (inactive).
As for `CCOc1ccc(/C=N/Nc2cc(C)nc3ccc(Cl)cc23)cc1`, the figure is 71.2% (inactive); as for `COc1cc(NCCCN(CC(C)C)CC(C)C)c2ncccc2c1`, 70.4% (inactive).
